Compound activity (PubChem)
Sampled rows, rich in hits. Any-hit rate of the full collection: about 3.8%.
Shn3 inh set2: reduces Shn3 3'UTR luciferase signal in osteoblasts; 360,000 tested, 0.52% active; inhibition, % at 12.5 µM; Clone20 osteoblast Shn3 3'UTR firefly luciferase, 24 h; AID 588674;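 active = mean inhibition of at least 75% with every replicate also reaching 75%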;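 also: 0% = median of neutral control wells and 100% = pilot-screen positive control compound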
Mdm2 MdmX PPI: disrupts the human Mdm2-MdmX interaction; SaOS-2 split-luciferase Mdm2/MdmX complementation, luminescence; inhibition, % at 8 µM; 330,000 tested, 3% active;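 active = inhibition of at least 50% at 8 µM in the primary screen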
Target sequence (O15151 whole entry, looked up): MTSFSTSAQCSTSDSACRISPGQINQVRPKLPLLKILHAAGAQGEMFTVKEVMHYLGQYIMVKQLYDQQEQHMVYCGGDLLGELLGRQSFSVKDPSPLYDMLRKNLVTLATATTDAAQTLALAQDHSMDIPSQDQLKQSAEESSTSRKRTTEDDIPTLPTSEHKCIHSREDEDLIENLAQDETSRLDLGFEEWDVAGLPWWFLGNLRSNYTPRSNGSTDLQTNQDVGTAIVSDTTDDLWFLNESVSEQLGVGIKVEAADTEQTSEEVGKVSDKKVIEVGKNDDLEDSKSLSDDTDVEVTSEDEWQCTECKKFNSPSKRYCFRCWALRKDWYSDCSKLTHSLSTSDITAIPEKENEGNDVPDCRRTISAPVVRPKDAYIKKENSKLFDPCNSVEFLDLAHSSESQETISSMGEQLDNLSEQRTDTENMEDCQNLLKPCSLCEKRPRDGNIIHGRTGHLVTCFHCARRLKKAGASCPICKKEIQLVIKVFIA
Target sequence (Q00987 whole entry, looked up): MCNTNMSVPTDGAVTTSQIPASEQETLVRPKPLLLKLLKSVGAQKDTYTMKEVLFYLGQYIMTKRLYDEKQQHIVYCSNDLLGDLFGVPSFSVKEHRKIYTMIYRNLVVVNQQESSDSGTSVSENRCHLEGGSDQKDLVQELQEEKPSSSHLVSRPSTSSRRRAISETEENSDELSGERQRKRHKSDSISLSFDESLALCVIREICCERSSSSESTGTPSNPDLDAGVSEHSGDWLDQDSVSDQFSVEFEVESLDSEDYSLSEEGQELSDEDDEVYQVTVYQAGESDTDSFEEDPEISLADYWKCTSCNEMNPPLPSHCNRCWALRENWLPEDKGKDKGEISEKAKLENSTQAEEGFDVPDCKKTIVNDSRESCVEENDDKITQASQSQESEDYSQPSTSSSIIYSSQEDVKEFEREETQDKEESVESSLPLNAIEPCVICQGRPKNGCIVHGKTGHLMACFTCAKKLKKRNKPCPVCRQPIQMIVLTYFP
697 NFkB inh: inhibitors of the PMA/ionomycin-induced NF-kB reporter in 697 B cells; 697 B-cell NF-kB luciferase reporter, 16 h; inhibition, % at 4 µM; 330,000 tested, 0.33% active; in the data active = inhibition above about 35%
Gli-Sufu block: blocks Gli-Sufu signaling in a luciferase reporter; inhibition, % at 5 µM; Sufu-KO-LIGHT fibroblasts, Gli luciferase reporter luminescence; AID 588413; 340,000 tested, 0.74% active;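 active = inhibition above about 55%, limit read from the data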;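 also: 0% = DMSO-treated cells and 100% = wells with medium but no cells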
Jurkat NFkB inh: inhibitors of the PMA/ionomycin-induced NF-kB reporter in Jurkat cells | PMA/ionomycin-induced NF-kB luciferase reporter, luminescence | inhibition, % at 4 µM | 330,000 tested, 0.53% active | AID 435003; in the data active = inhibition above about 50%
Mdm2 MdmX conf: human Mdm2/MdmX binding inhibition, confirmed | shares compounds with Mdm2 MdmX PPI | luminescent assay | inhibition, % at 8 µM | 10,000 tested, 55% active | AID 489028; in the data active = inhibition above about 40%
FLuc counter: counter-screen for Mdm2/MdmX inhibitors: full-length luciferase; shares compounds with Mdm2 MdmX PPI; SaOS-2 full-length luciferase counterscreen, luminescence; inhibition, % at 8 µM; AID 504607; 6,200 tested, 77% active;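 active = mean inhibition at 8 µM reaching about 37%, which flags the compound as non-specific, limit read from the data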;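 also: p53-null SaOS-2 cells with luciferase driven by a doxycycline-inducible promoter; compound on cells about two nights before reading with doxycycline added after day one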
The depositor's hits bear a star; ? = inconclusive; · = no result shown.

SMILES	Shn3 inh set2	Mdm2 MdmX PPI	697 NFkB inh	Gli-Sufu block	Jurkat NFkB inh	Mdm2 MdmX conf	FLuc counter
CC(C)C[C@H](NC(=O)c1nc[nH]c1C(=O)N[C@@H](CC(C)C)C(=O)OCc1ccccc1)C(=O)OCc1ccccc1	9.5	57.9*	2.0	41.5	10.1	-0.1	·
COC(=O)c1cc2ccsc2n1Cc1nc(-c2ccc(OC)cc2)oc1C	22.8	60.4*	-5.8	5.8	6.9	5.7	·
COc1ccc(C(=O)O/N=C(\N)c2ccc(OC)c(OC)c2)cc1	-88.1	85.9*	-107.3	-20.6	-108.8	18.1	·
CN(C)c1ccc(-n2cccc2/C=C/[N+](=O)[O-])cc1	-21.6	65.2*	16.9	·	-0.3	34.2	·
COc1ccc(CC(=O)NNC(=O)c2cnccn2)cc1	0.6	5.6	9.9	-12.2	6.8	·	·
O=C(CCl)N(C1CCCC1)C1CCS(=O)(=O)C1 (centres undefined)	1.6	87.1*	13.1	-8.9	2.4	72.3*	54.9*
CSc1nc(-c2ccc(C)cc2)nc(C(Cl)Cl)n1	6.6	97.3*	-21.2	17.2	28.0	94.8*	39.9*
COc1ccc(CCN2CC(C(=O)N(C)CC(=O)Nc3ccc(Cl)c(C(F)(F)F)c3)CC2=O)cc1OC (centres undefined)	29.4	21.1	1.0	1.6	9.5	·	·
COc1cccc2c1OC1(C)CC2N(C(=O)c2ccco2)C(=S)N1c1ccc(F)cc1 (centres undefined)	-29.8	65.2*	-12.8	11.8	13.7	53.1*	70.3*
COCc1cc(C)nc(OCC(=O)N/N=C/c2ccc(-c3cc([N+](=O)[O-])ccc3Cl)o2)c1C#N	4.3	68.9*	13.9	-7.6	4.5	-4.2	·
CS(=O)(=O)c1ccccc1-c1nnc(NC(=O)C2=COCCO2)o1	-14.4	-15.3	-16.1	-5.0	-10.5	·	·
CCOC(=O)c1[nH]c2c(c1-c1ccccc1)C(=O)CC(c1ccccc1)C2 (centres undefined)	-9.3	7.2	-14.8	-11.4	2.6	·	·
O=C(Nc1nc(-c2nc3ccccc3s2)cs1)c1ccco1	-51.8	72.6*	-62.9	-22.0	-36.2	-14.8	·
Cc1csc(=O)n1CCC(=O)OCC(=O)c1c(N)n(CC(C)C)c(=O)n(C)c1=O	79.6	30.7	15.9	18.4	12.0	·	·
O=C(COc1ccc(Cl)cc1)OCC(=O)N1CCOCC1	-46.5	7.2	13.6	1.1	2.5	·	·
O=c1[nH]c(C2CCN(S(=O)(=O)c3ccc4c(c3)OCCO4)CC2)nc2c1nnn2Cc1c(F)cccc1Cl	23.2	56.3*	-20.4	-26.4	2.4	46.6*	59.1*
O=C(NCCN1CCOCC1)C(=O)NCC1OCCN1S(=O)(=O)c1ccccc1 (centres undefined)	-12.5	-19.2	-8.9	-0.1	-13.8	·	·
Cn1c(=O)[nH]c(Nc2ccccc2)c([N+](=O)[O-])c1=O	3.0	-15.2	7.5	-3.7	-2.2	·	·
O=[N+]([O-])c1cc([N+](=O)[O-])c(Oc2cncc(Cl)c2)cc1NC1CCCCCCC1	1.3	74.3*	-32.7	-3.6	-43.8	39.6	83.2*
CCn1c(=O)n(CC)c2cc(N3CCCC3)c(NC(=O)c3cccc(C)c3)cc21	-12.2	17.2	12.3	-2.6	4.1	·	·
CCN(CC)CCCNC1=C(Cl)C(=O)c2ccccc2C1=O	23.6	17.3	20.0	5.3	-2.5	·	·
CC(C)Cn1c(N)c(C(=O)COC(=O)c2ccc(O)cc2O)c(=O)n(C)c1=O	46.4	8.3	8.5	17.1	16.4	·	·
COc1cc(NC(=O)C2CCN(S(=O)(=O)c3ccc(N4CCCC4=O)cc3)CC2)cc(OC)c1	2.1	22.9	15.7	-0.4	16.8	·	·
O=[N+]([O-])c1ccc(COc2cccc(CNc3ccc(Br)cc3)c2)cc1	12.7	27.3	10.5	-11.5	2.4	·	·
Cc1ccc2cc3cc(C(=O)NCc4ccc5c(c4)OCO5)oc3nc2c1	·	68.4*	-4.2	-13.7	5.4	28.5	·
SMILES	Shn3 inh set2	Mdm2 MdmX PPI	697 NFkB inh	Gli-Sufu block	Jurkat NFkB inh	Mdm2 MdmX conf	FLuc counter
CCC1(CC)N=C(c2ccccc2)C(=S)N1	0.5	0.4	12.5	0.9	-7.2	·	·
O=C(NCc1cccnc1)/C(=C\c1ccc(-c2ccc(Br)cc2)o1)S(=O)(=O)c1ccccc1	95.9*	95.7*	15.1	4.5	19.6	98.9*	51.4*
Cc1ccc(NC(=O)C(=Cc2ccc(C(=O)O)cc2)C(=O)Nc2ccc(C)cc2C)c(C)c1	?	100.4*	-137.0	25.8	31.5	99.0*	51.8*
C[C@H](CO)N1C[C@H](C)[C@@H](CN(C)C(=O)Nc2ccc(C(F)(F)F)cc2)Oc2c(NC(=O)Nc3ccc4c(c3)OCO4)cccc2C1=O	-12.7	18.5	-15.5	9.5	-4.0	·	·
CCOC(=O)c1ccc(NC(=O)CSc2ccc(-c3ccccn3)nn2)cc1	4.0	69.6*	-18.7	-7.1	13.7	52.6*	58.9*
CC1CCc2nc3ccc(S(=O)(=O)N4CCC(C(=O)NC(C)c5ccccc5)CC4)cc3c(C(=O)O)c2C1 (centres undefined)	-10.5	21.7	-1.4	-0.2	1.7	·	·
CCc1ccccc1NC(=S)/N=C(\N)Nc1nc(C)c2cc(C)ccc2n1	13.0	66.7*	-5.8	-6.3	-10.2	51.6*	69.7*
O=C(NCc1ccccc1)C(=O)NCC1CCCN1S(=O)(=O)c1cccs1 (centres undefined)	-11.0	19.2	-8.9	4.8	-3.1	·	·
Cc1cc(C)cc(C(O)c2ncc(-c3ccccc3)[nH]2)c1 (centres undefined)	2.2	·	·	·	·	·	·
O=C(Nc1ccccc1N1CCCCC1)C1CCN(S(=O)(=O)c2ccccc2C(F)(F)F)CC1	33.8	-11.6	-37.8	15.5	4.0	·	·
CN(C)c1ccc(N=Nc2ccc3ncccc3c2)cc1	-5.5	·	·	-126.7	·	·	·
O=C(c1ccccc1)N1CCN(C2CCCCCC2)CC1	16.8	20.0	13.8	5.9	-24.0	·	·
CC[n+]1c(C)sc2cc(C)ccc21	1.4	-24.9	-8.3	32.4	-3.1	·	·
Cc1ccc(NC(=O)CSc2ccc(-c3ccccn3)nn2)cc1	1.3	54.6*	21.6	-11.1	0.3	41.4*	78.5*
Cc1ccc(S(=O)(=O)NCc2ccc(C(=O)NCCCN3CCC(Cc4ccccc4)CC3)cc2)cc1	7.1	75.1*	-8.6	24.0	20.4	42.1*	43.3*
CC(NCCCOc1cccc2ccccc12)c1ccccc1 (centres undefined)	-28.5	58.1*	15.5	17.9	-2.7	21.9	·
C=CCNc1nc(-c2c(C)nc3ncccn23)cs1	-5.5	9.2	-6.2	1.5	-14.3	·	·
N#CC1=C(c2ccccc2)/C(=C/c2ccccc2)OC1=O	95.2*	100.3*	5.8	-17.9	19.5	75.4*	49.2*
